# Out of some 410,000 compounds screened, about 5,000 (1.2%) were called active. About 13% were inconclusive and are not listed. For the sample, actives were picked, then their nearest neighbours and some compounds at random. A number with no mark means an inactive call. Calls come from the whole dose curve; as a rule, active = well fitted inhibition curve with a large enough effect; inconclusive = small, poorly fitted or top-dose-only effect; inactive = no such curve, though single readings can be large or run the other way.
# Test: qHTS for Inhibitors of TGF-b; note: nearly all actives have a fitted effect of over 65% in size
# Conditions: HepG2 CAGA-GFP TGF-b/SMAD3 reporter, GFP fluorescence, 18 h, TGF-beta stimulated, 500 pg/mL final; series mostly up to 46.1 µM; activity, negative = inhibition: at the top concentration
# Excerpt: TGF-b is a main component in the TGF-b signaling pathway which plays diverse roles in cellular and development pathways. TGF-b is the mediated by the transcription factors Smads. Although the Smad-dependent pathway is the primary canonical TGF-b signaling node, TGF-b1 can also activate alternative signaling pathways, including those involving MAPK (ERK, JNK and p38). This interaction may mediate or enhance Smad-dependent responses, or can exert Smad-independent effects. The complexity of this signaling cascade allows the TGF-b superfamily to perform unique, overlapping or redundant functions. We believe that targeting the TGF-beta pathway at the Smad-transcription factor level may eliminate the consequences of disrupting the entire pathway and offer specificity without affecting other signaling pathways. Smad3 is the primary transducer of TGF-b's signals and Smad3 regulates many functions attributed to TGF-b signaling. We hypothesize that Smad3 inhibitors will selectively eliminate Smad3-specific TGF-beta signals without undesired off-target effects. We aim to identify Smad3-small molecule antagonists using a quantitative high throughput screening (qHTS) approach.
# A high-throughput assay was developed to screen the NIH Molecular Libraries Small Molecule Repository (MLSMR). This is a cell based assay, where TGF-b is tagged with GFP. A counterscreen is run that looks at cytotoxicity (please see summary AID).
# MH087449NIH Chemical Genomics Center [NCGC]
# NIH Molecular Libraries Probe Centers Network [MLPCN]
# Assay Submitter (PI): Sushil Rane, National Institute of […]
# Suspensions of trypsinized HEPG2 CAGA-GFP cells were dispensed into white, tissue culture-treated, solid 1536-well plates at 5uL/well (1000 cells/well final concentration) in DMEM medium supplemented with 1% FBS. Plates were incubated at 37 degrees C for 2 hours, after which 23 nL of compounds or DMSO were delivered to each well using a pin tool. One uL of recombinant TGF-beta in DMEM (1% FBS) was then dispensed (500 pg/mL final concentration), and plates were incubated at 37 degrees C for 18 hours. The plates were measured on an Acumen eX3 Explorer plate reader for GFP fluorescence (ex488/em500-530). GFP values were calculated by determining the mean GFP fluorescence of individual cells, and compiling these values for each well to determine a total well GFP signal. The %Activity was determined from the corrected fluorescence values. A titration of the known TGF-B inhibitor SB431542 was included to monitor plate performance, while unstimulated HEPG2 (-TGF-B) control wells were used to normalize %Activity of identified inhibitors; unstimulated wells corresponded to 100%Activity (full inhibition), while stimulated cell controls (+DMSO) were used to normalize 0%Activity (no inhibition).
# Concentration-response curves were fitted to the signals arising from the resulting fluorescence. The concentration-effect curves were then classified based on curve quality (r2), response magnitude and degree of measured activity, and compounds were subsequently categorized based on their curve class.
# Potency is the fitted concentration of half-maximal effect.
SMILES,"activity, negative = inhibition",Potency
Cc1ccccc1S(=O)(=O)N1[C@@H](c2cccc(Cl)c2)C(C(=O)OC(C)(C)C)=CC[C@H]1c1ccc(Cl)cc1,-4.34%,–
O=C(Nc1cccc(Cl)c1)c1csnn1,18.8%,–
COc1ccc(NC(=O)C2CCCN(S(=O)(=O)c3c(C)[nH]c(=O)[nH]c3=O)C2)c(OC)c1 (stereo unspecified),-24.4%,–
COc1cccc(CN2CCC(C(=O)NC(c3ccc4c(c3)OCO4)c3ccccn3)CC2)c1 (stereo unspecified),-6.59%,–
CC(C)c1ccccc1OCC(O)CN(CC(O)COc1cccc2ccccc12)C(C)C (stereo unspecified),–,15.8 µM (active)
COc1cccc(C(=O)CC(=O)C(=O)Nc2ccc([N+](=O)[O-])cc2C)c1,-5.79%,–
S=C(Nc1ccc(Br)cc1)NC1CCN(Cc2ccccc2)CC1,–,10 µM (active)
COc1cccc2sc(N(CCCN(C)C)C(=O)CCS(=O)(=O)c3ccccc3)nc12,–,1.12 µM (active)
COc1cc(C(=O)N2CCN(c3ccc(Nc4ccc(C)cc4)nn3)CC2)cc(OC)c1OC,-7.49%,–
COc1ccccc1-n1nnnc1S(=O)(=O)Cc1ccc(Cl)cc1,–,7.08 µM (active)
CC1CCCCC1NC(=O)/C(C#N)=C/C=C/c1ccccc1[N+](=O)[O-] (stereo unspecified),–,20 µM (active)
Cc1ccc2nc(/C(C#N)=C/c3ccccc3F)[nH]c2c1,-31.6%,–
COc1ccccc1CNc1ccc(-c2nc(-c3ccccc3C)no2)cc1[N+](=O)[O-],-9.17%,–
COc1ccc(S(=O)(=O)n2nc(C)c(S(=O)(=O)N3CCCCCC3)c2C)cc1,-19.1%,–
COc1ccc(OCCCn2c(C)nc3cc(C)c(C)cc32)cc1,-10.2%,–
Cc1ccc(Cl)cc1NC(=O)CSc1nc2ccccc2nc1Cc1ccccc1,-4.85%,–
CCN(C(=O)COc1ccc(C(=O)c2ccccc2)cc1)c1ccccc1,-18%,–
CCN1CCC(O)(/C=C/c2ccc(C)cc2)C(C(=O)/C=C/c2ccc(C)cc2)C1 (stereo unspecified),–,11.2 µM (active)
CC(C)=CC(=O)Nc1nnc(-c2ccc(F)cc2)s1,-2.71%,–
Cc1cccc(C)c1NC(=O)N1CC(C)OC(C)C1 (stereo unspecified),0%,–
Cc1nnsc1C(=O)N/N=C/c1cccc(C(F)(F)F)c1,6.29%,–
O=S(=O)(c1ccc(Br)cc1)c1nnn2c1nc(NC1CCCCCC1)c1sccc12,43.2%,–
Cc1ccccc1CSc1nc2c([nH]c3ccccc32)c(=O)n1C,-9.83%,–

SMILES,"activity, negative = inhibition",Potency
Cc1ccc(-c2nc(S(=O)(=O)c3ccc(C)cc3)c(N3CCCCCC3)o2)cc1,9.54%,–
CCOc1ccc(NC(=O)CN(Cc2ccccc2)S(=O)(=O)c2ccc(Cl)cc2)cc1,-14.5%,–
O=C(Nc1ccc(Cl)cc1)Nc1nnc(/C=C/c2ccccc2)s1,–,7.08 µM (active)
Cc1cc2c(C)nc(N/N=C/c3ccccc3)nc2o1,1.98%,–
Cc1ccc2nc(COc3ccc(NC(=O)COc4ccccc4F)cc3)cc(=O)n2c1,2.5%,–
COc1cc(NC(=O)c2cncc(-c3ccc(C#N)cc3)c2)cc(C(=O)Nc2cccc(C(F)(F)F)c2)c1,-10.5%,–
O=C(COc1ccccc1C(=O)Nc1ccccc1)Nc1cccc(F)c1,-3.63%,–
CC(=O)c1cccc(-c2cnc3c(NC=O)cc(-c4ccc(N(C)C)cc4)cn23)c1,–,4.47 µM (active)
CCOc1ccccc1NC(=O)Cn1c(=O)n(Cc2ccco2)c(=O)c2sc3ccccc3c21,-0.989%,–
COc1ccc(CCNCc2c(C(=O)O)c(C)n(Cc3cccc(C)c3)c2C)cc1OC,5.3%,–
COc1ccccc1NC(=O)CSc1oc(-c2ccco2)nc1S(=O)(=O)c1ccc(Br)cc1,-1.11%,–
COc1cccc(-c2cnc(C(O)c3ccccc3OC)[nH]2)c1 (stereo unspecified),1.48%,–
Cc1cccnc1C(NC(=O)C1CCN(Cc2ccc(Cl)c(Cl)c2)CC1)c1ccc(Cl)cc1 (stereo unspecified),–,11.2 µM (active)
Cc1ccc(C)c(N2CCN(C(=O)CCc3c(C)nc4c(c3C)c(=O)n(C)c(=O)n4C)CC2)c1,-24.3%,–
Cc1ccc(S(=O)(=O)NCc2nc3nc(C)cc(C)n3n2)cc1,18.1%,–
CN(CC(=O)Nc1ccccc1C(F)(F)F)C(=O)Cc1ccccc1F,-1.45%,–
COc1ccc(-n2c(=O)c3ccccc3n(Cc3ccccc3Cl)c2=O)cc1,-14.6%,–
COc1ccc(Cn2c(C(=O)O)c(CNCc3cccc(OC)c3)c3ccc(C)cc32)cc1,24.5%,–
O=C(O)C1=C/C(=C/C=[N+]2c3cc(O)c(O[C@H]4OC(CO)[C@@H](O)[C@@H](O)[C@@H]4O)cc3C[C@@H]2C(=O)[O-])C[C@H](C(=O)O)N1 (stereo partly specified),-20.6%,–
COc1cc2nc(C#Cc3nc4cc(OC)c(OC)cc4[nH]3)[nH]c2cc1OC,-3.4%,–
Brc1cccc[n+]1Cc1cccc(C[n+]2ccccc2Br)c1,1.8%,–
Oc1cccc2cc(-c3ccncc3)cnc12,–,3.55 µM (active)
COc1ccccc1NC(=O)c1oc2ccccc2c1NC(=O)COc1ccccc1OC,6.75%,–

# Source: PubChem BioAssay AID588855 (National Center for Advancing Translational Sciences (NCATS), 2011)
